Compounds with a hit are over-represented: about 2% of the library has one in this group of screens.
Neddyl block: inhibitors of cullin neddylation, primary screen, biochemical, TR-FRET, uHTS, NAE and Ubc12. 0.58% of 360,000 active. inhibition, % at 25 µM. NEDD8-conjugating enzyme Ubc12 (Homo sapiens) + NEDD8-activating enzyme E1 regulatory …; in the data active = inhibition above about 36%
PfG6PD inh: PfG6PD enzyme inhibitors, primary screen, biochemical, fluorescence intensity, uHTS; glucose-6-phosphate dehydrogenase-6-phosphogluconolactonase (Plasmodium falciparum 3D7); PfGluPho enzyme, NADPH resazurin-diaphorase fluorescence; inhibition, % at 20 µM; 0.78% of 350,000 active;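 active = inhibition reaching at least a set limit at 20 µM in the primary screen, cut at about 59% in these data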
A3A deaminase: APOBEC3A ssDNA deaminase inhibitors, primary screen, selectivity assay for APOBEC3G inhibitor project, biochemical, FAM/TAMRA oligo cleavage fluorescence; inhibition, % at 20 µM; DNA dC->dU-editing enzyme APOBEC-3A (Homo sapiens), P31941; recombinant A3A, FAM/TAMRA ssDNA deamination fluorescence; 0.41% of 330,000 active;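 active = at least 40% inhibition at 20 µM here, with at most 30% in a related deaminase screen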
NPR2 activator: human GC-B receptor activators, primary screen, HEK293 GC-B cells, cGMP TR-FRET, EC30 CNP; 0% at EC30 CNP, 100% saturating CNP; 0.11% of 370,000 active; activation, % at 10 µM; Atrial natriuretic peptide receptor 2 (Homo sapiens), P20594; AID 1920062, 2024;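 active = activation at 10 µM reaching about 35% in either raw or pattern-adjusted values, limit read from the data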
NPR1 activator: GC-A stimulated cGMP production enhancers – HEK293 GC-A cells, cGMP TR-FRET, EC30 ANP, primary screen; 0% at EC30 ANP, 100% saturating ANP; activation, % at 10 µM; 0.14% of 370,000 active; AID 1671463, 2021; in the data active = activation above about 40%
A3G deaminase: APOBEC3G DNA deaminase inhibitors, primary screen, biochemical, fluorescence, single-stranded DNA substrate, uHTS | inhibition, % at 20 µM | AID 493012, 2011 | 0.28% of 330,000 active | DNA dC->dU-editing enzyme APOBEC-3G (Homo sapiens), Q9HC16 | recombinant A3G, ssDNA deamination FAM/TAMRA fluorescence;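 active = inhibition of at least 40% at 20 µM, with no more than 30% in the related APOBEC3A deaminase screen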
Hits are given with their value.

For Cc1ccccc1OCC(=O)Nc1sc(C(=O)Nc2cccc(C)c2C)c(C)c1C#N the results were Neddyl block inactive, PfG6PD inh inactive, A3A deaminase inactive, NPR2 activator inactive, NPR1 activator 55.8 and A3G deaminase inactive.
For CCN1CCCCC(NC(=O)c2cc(OC)c(OC)c(OC)c2)C1=O (configuration not stated) the results were NPR2 activator inactive and NPR1 activator inactive.
Screening Cc1ccnc(NS(=O)(=O)c2cccs2)c1 returned Neddyl block inactive, PfG6PD inh inactive, A3A deaminase inactive, NPR2 activator inactive, NPR1 activator inactive and A3G deaminase inactive.
For Cc1cc(C)cc(Nc2nc3c(S(=O)(=O)c4ccccc4)nnn3c3ccccc23)c1 the results were Neddyl block inactive, PfG6PD inh inactive, NPR2 activator inactive and NPR1 activator inactive.
Nc1sc(Cc2ccccc2)cc1C(=O)c1c(-c2ccccc2)[nH]c2ccccc12 was read as Neddyl block inactive, NPR2 activator inactive and NPR1 activator 60.
COc1ccc(CN2CCN(c3nc4ccccc4s3)CC2)cc1 was read as Neddyl block inactive, PfG6PD inh inactive, A3A deaminase inactive, NPR2 activator inactive, NPR1 activator inactive and A3G deaminase inactive.
Screening Cc1ccccc1Cn1cnc2c(cnn2C(C)(C)C)c1=O returned Neddyl block inactive, PfG6PD inh inactive, A3A deaminase inactive, NPR2 activator inactive, NPR1 activator inactive and A3G deaminase inactive.
COc1ccc(-c2n[nH]c(C(F)(F)F)c2-c2cc3ccccc3o2)c(O)c1 was read as Neddyl block 43, PfG6PD inh inactive, A3A deaminase inactive, NPR2 activator inactive, NPR1 activator inactive and A3G deaminase inactive.
Screening COC(=O)c1cccc(-n2sc3ccccc3c2=O)c1 returned Neddyl block inactive, PfG6PD inh 117, A3A deaminase inactive, NPR2 activator inactive, NPR1 activator inactive and A3G deaminase 78.
For O=C(Oc1oc(-c2ccco2)nc1C=Nc1ccc(Cl)cc1)c1ccco1 the results were Neddyl block inactive, PfG6PD inh inactive, A3A deaminase inactive, NPR2 activator inactive, NPR1 activator 44 and A3G deaminase inactive.
`CCOC(=O)c1c(C)n(CCOc2ccccc2)c2ccc(O)cc12` gave Neddyl block inactive, PfG6PD inh inactive, A3A deaminase inactive, NPR2 activator inactive, NPR1 activator 56.5 and A3G deaminase inactive.
O=C(/C=C/c1ccc(Cl)cc1Cl)OCC(=O)N1CCCC1 was read as Neddyl block inactive, PfG6PD inh inactive, A3A deaminase inactive, NPR2 activator inactive, NPR1 activator 40.8 and A3G deaminase inactive.
O=C(CN1CCCCC1)N1CCCc2c1c(=O)oc1ccc(OCc3ccccc3)cc21 was read as Neddyl block inactive, PfG6PD inh inactive, A3A deaminase inactive, NPR2 activator inactive, NPR1 activator inactive and A3G deaminase inactive.
`COc1cc(-c2nc3ccc(C)cn3c2Nc2ccc3c(c2)OCCO3)ccc1O` gave PfG6PD inh inactive, A3A deaminase inactive, NPR2 activator 39, NPR1 activator inactive and A3G deaminase inactive.
Screening CC(C)CCNC(=O)C1CCN(c2cncnc2)CC1 returned NPR2 activator inactive and NPR1 activator inactive.
For CCOC(=O)[C@@]12CN(C(=O)OC(C)(C)C)CC=C1N(Cc1ccc(OC)cc1)C(=O)[C@H]2CC(=O)NCCc1ccccc1OC the results were NPR2 activator inactive and NPR1 activator inactive.
For CCOc1ccc(-n2c(SCC(=O)Nc3ccc(S(=O)(=O)Nc4nccs4)cc3)nnc2-c2ccc(C(C)(C)C)cc2)cc1 the results were NPR2 activator inactive and NPR1 activator inactive.
Screening Oc1cc(CNC2CCCCC2)c(O)cc1CNC1CCCCC1 returned Neddyl block inactive, PfG6PD inh 80.9, NPR2 activator inactive and NPR1 activator inactive.
Screening Cc1ccccc1OCC(=O)N/N=C/c1ccc([N+](=O)[O-])o1 returned Neddyl block inactive, PfG6PD inh inactive, A3A deaminase inactive, NPR2 activator inactive, NPR1 activator inactive and A3G deaminase inactive.
Screening COc1ccccc1C=NN1C(=O)CSC1=S returned Neddyl block inactive, PfG6PD inh inactive, NPR2 activator inactive and NPR1 activator inactive.
Screening O=C(O)c1cc(-c2ccc3c(c2)OCO3)nc2ccc(Cl)cc12 returned Neddyl block 53.9, PfG6PD inh inactive, A3A deaminase inactive, NPR2 activator inactive, NPR1 activator inactive and A3G deaminase inactive.
`O=S(=O)(c1ccc(Cl)cc1)N1CCN=C1SCc1cccc(Cl)c1` gave Neddyl block inactive, PfG6PD inh inactive, A3A deaminase inactive, NPR2 activator inactive, NPR1 activator inactive and A3G deaminase inactive.
For CCCOc1ccc(-c2nc(C#N)c(N3CCN(C)CC3)o2)cc1 the results were Neddyl block 46, PfG6PD inh inactive, A3A deaminase inactive, NPR2 activator inactive, NPR1 activator inactive and A3G deaminase inactive.
`COC(=O)C1CN(Cc2ccc(OC)cc2)CCS(=O)(=O)N1Cc1cn(CCOC(C)=O)nn1` (configuration not stated) gave NPR2 activator inactive and NPR1 activator inactive.
CCOC(=O)N1CCN(C(=O)C[C@H]2C[C@@]3(C(=O)OC)C(=C[C@H](COCc4ccccc4)O[C@@H]3C)N(Cc3ccc4c(c3)OCO4)C2=O)CC1 was read as NPR2 activator inactive and NPR1 activator inactive.
COC(=O)Oc1nsnc1N1CCOCC1 was read as Neddyl block inactive, PfG6PD inh 61, A3A deaminase inactive and A3G deaminase inactive.
For N#Cc1nc(-c2ccco2)oc1N1CCCC1 the results were PfG6PD inh inactive, A3A deaminase inactive, NPR2 activator inactive, NPR1 activator inactive and A3G deaminase inactive.
CCOC(=O)c1c(C)oc2c1c(C=NCC1CCCO1)c(O)c1ccccc12 (configuration not stated) was read as Neddyl block inactive, PfG6PD inh inactive, NPR2 activator inactive and NPR1 activator inactive.
`COc1ccc(Cl)c2c1[nH]c1nc(SCc3cccnc3)nnc12` gave Neddyl block inactive, PfG6PD inh inactive, A3A deaminase inactive, NPR2 activator 43, NPR1 activator inactive and A3G deaminase inactive.

Bioassay records (PubChem)
